Growth data for 40 molecules are collected here from PubChem BioAssay (NCI).

The panel holds about 83,000 compounds, 20% with a hit somewhere; the sample as a whole holds those more often.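 48-hour exposure, single concentration, 96-well plates; percent growth endpoint where 0 means no net growth. Active: below 10.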 Calls of active or inactive are those of the source.

The subject of this assay is SK-MEL-28 melanoma. The assay can be described thus: NCI-60 one-dose screen, 48 h (100 = growth as untreated, 0 = no growth, -100 = all killed). The note with it: 10 µM unless noted. Here is the method: Growth inhibition of the SK-MEL-28 human tumor cell line is measured as a screen for anti-cancer activity. Cells are grown in 96 well plates and exposed to the test compound for 48 hours. Compounds are tested at a single concentration, which is 10^-5 M for most compounds. The reported endpoint is percent growth (GI% or GIPRCNT), where numbers from 0 - 100% represent growth inhibition, and numbers from -100% - 0 represent cell death. For example, a value of 40 represents 60% growth inhibition. A value of 0 means no net growth occurred over the course of the experiment. A value of -40 indicates 40% of cells at the beginning of the experiment died by the end of the experiment. A value of -100 means all cells are dead at the end of the experiment.
NCI-60 Human Tumor Cell Lines Screen was performed using the standard one-dose NCI protocol, which is described in more detail at https://dtp.cancer.gov/discovery_development/nci-60/default.htm.
Compounds with GIPRCNT values below 10 were considered active. Activity score was based on GIPRCNT using the following formula: […]
Score is 0 for GIPRCNT values of 100 or above, 50 for GIPRCNT values of 0, and 100 for GIPRCNT values of -100.
`C#Cc1nc(C2=C(C)C(O)CC2)cs1` (stereo not given): the growth was 105% (inactive). The figure for `N#Cc1nc(-c2ccccc2)oc1N1CC[C@@H](CO)C1` is 101% (inactive). Regarding `CCOC(=O)c1c(Nc2ccccc2)nn2c(-c3ccco3)c(C#N)cnc12`, the growth was 90.6% (inactive). The figure for `O=C1C2=C(C(=O)c3c(O)cccc31)C(c1ccco1)c1sc(=O)[nH]c1S2` (stereo not given) is -28.8% (active).

Turning to `N#Cc1c(-c2ccc(Cl)cc2)nc(SCc2ccc([N+](=O)[O-])cc2)nc1N1CCNCC1`, the growth was 8.08% (active). The figure for `COc1cc(/C=C/C(=O)c2ccc(Cl)cc2)ccc1Oc1nc(NCCO)nc(N2CCOCC2)n1` is 108% (inactive); for `O=C1Nc2cc(Cl)ccc2/C1=C\c1ccc(OCc2ccc(Br)cc2F)cc1` it is -63% (active). The figure for `CCOC(=O)c1c(NC(=O)c2cccc(C(F)(F)F)c2)sc2cc(O)ccc12` is 108% (inactive); for `CCOC(=O)c1c(Nc2ccccc2)nn2c(N)c(C#N)c(-c3ccc(F)cc3)nc12` it is 100% (inactive); for `C#C[C@]1(O)CC[C@H]2[C@@H]3CC=C4c5sc(Nc6ccc(Cl)cn6)nc5CC[C@]4(C)[C@H]3CC[C@@]21C` it is -27% (active). In the case of `NC(=O)c1cc(-c2ccc3ncnc(N4CCc5cc(F)c(Cl)cc54)c3c2)cnc1N`, the growth is 28.8% (inactive). The figure for `COc1cc(/C=C/C(=O)c2cc(OC)c(OC)c(OC)c2)ccc1OCc1ccc(F)cc1` is 81.1% (inactive).

With `OC1CCN(CCCOc2c3ccccc3nc3c2oc2ccccc23)CC1`, the growth is -2.42% (active). With `CCCCCCNC(=O)Oc1ccc(/C(=C(/C)c2ccccc2)c2ccc(OCCN3CCCCCC3)cc2)cc1`, the growth is 44.4% (inactive).

On to `CC(=O)Oc1ccccc1C(=O)Nc1cc(C(C)C)ccc1C`, for which the growth was 18% (inactive). Next, `O=C(c1ccc(Cl)cc1)C1[C@H](c2ccc(Cl)cc2)[C@@H](c2ccccc2)NC12C(=O)Nc1ccc(Br)cc12` (stereo not given in full): 67.3% (inactive); `O=C(O)CCCCCN1C(=O)/C(=C/c2ccc(O)c(O)c2)SC1=S`: 102% (inactive); `Cc1ccc(/C=C/c2nn3c(-c4ccco4)nnc3s2)cc1C`: 104% (inactive). On to `Nc1ncc(-c2ccc3ncnc(N4CCc5cc(F)c(Cl)cc54)c3c2)cc1CO`, for which the growth was -4.29% (active). The figure for `COc1cc2nc(-c3ccc(Cl)cc3)cc(OCCCNCC3CCCO3)c2cc1OC` (stereo not given) is 8.95% (active). Turning to `CC(C)(C)Nc1nc2c(OCCc3ccccc3)cccn2c1-c1ccccc1Cl`, the growth was 0.829% (active). `COc1cc(/C=C/C(=O)c2ccc(C(F)(F)F)cc2)ccc1Oc1nc(NCCO)nc(N2CCOCC2)n1`: the growth was 96.1% (inactive). The figure for `COc1ccc(/C=N/Nc2ccnc3cc(Cl)ccc23)cc1Cl` is -92.4% (active); for `COc1ccc(/C=N/NC(=O)c2[nH]c3ccc(Br)cc3c2-c2ccccc2)s1` it is 63.6% (inactive); for `O=C1c2c(c3c4cccnc4[nH]c3c3ccc4ccccc4c23)C(=O)N1CCO` it is 102% (inactive). Consider `O=c1[nH]c2ccccc2cc1CSc1ccccc1Nc1nccc(-c2ccc(C(F)(F)F)cc2)n1`, for which the growth is 84.9% (inactive). For `Cc1cc2nc3c4cc(Cl)ccc4n(CC(=O)NCCN(C)C)c3nc2cc1C`, the growth was -88.6% (active). For `CCN1C(=S)N(CC)C2C1N=C(SC)N2/N=C/C=C/c1ccccc1[N+](=O)[O-]` (stereo not given), the growth is 105% (inactive).

Take `COc1ccc(N/N=C/c2c(-c3ccc(S(C)(=O)=O)cc3)nc3ccccn23)cc1`: the growth was 51.5% (inactive). `COc1cc(/C=C/C(=O)c2ccc(C)cc2)ccc1Oc1nc(NCCO)nc(N2CCOCC2)n1`: the growth was 76.6% (inactive). Consider `O=c1/c(=C\c2ccc(-c3ccccc3)o2)sc2nc(-c3ccccc3)nn12`, for which the growth is 109% (inactive). Next, `NS(=O)(=O)c1ccc(Nc2nc(SCC(=O)c3ccc(Cl)cc3)nc3ccccc23)cc1`: 100% (inactive).

For the molecule `COc1cc(/C=C/C(=O)c2ccc(F)cc2)ccc1Oc1nc(NCCO)nc(N2CCOCC2)n1`, the growth was 91.3% (inactive). The figure for `Cc1cc(C(NC(=O)CCCCCNc2cccc3c2C(=O)N(C2CCC(=O)NC2=O)C3=O)c2cccnc2)c(O)c2ncccc12` (stereo not given) is 25.2% (inactive); for `CCN1CCN(/C(=N\c2sc(-c3ccccc3)nc2-c2ccccc2)c2ccccc2)CC1` it is 80.6% (inactive); for `CS(=O)(=O)c1ccc(-n2cc(/C=C/C(=O)c3ccc(NC(=O)CO[N+](=O)[O-])cc3)c(-c3ccc(Cl)cc3)n2)cc1` it is 66.1% (inactive).

`O=C(CN1CCOCC1)NNc1ncnc2ccccc12`: the growth is 71.1% (inactive). Regarding `C#Cc1nc(C2=C(C)C(OC(=O)CCC(=O)O)CC2)cs1` (stereo not given), the growth is 115% (inactive).

As to `COc1ccc(-c2nc3ccc(-c4nnc(SCC(=O)Nc5ccc(C(C)=O)cc5)o4)cc3[nH]2)cc1`, the growth is 112% (inactive). Turning to `CN(C)CCCOc1c2ccccc2nc2c1oc1ccc(Cl)cc12`, the growth is 9.1% (active).
